# Assay results reported in paper PMC5540273 (PLoS ONE, 2017).
# Key:
# Details in all cases: concentration: 1 μM, replicates: in singlicate; n = 1
# PIP5K1A = system: PIP5K1A
# PIP5K1C = system: PIP5K1C
# PIP5K2B = system: PIP5K2B
# PIP5K2C = system: T1, PIP5K2C
# T1 construct: gene PIP4K2C
# PKAC-alpha = system: T2, PKAC-alpha
# T2 construct: gene PRKACA
# PKAC-beta = system: T3, PKAC-beta
# T3 construct: gene PRKACB
# PKMYT1 = system: PKMYT1
# PKN1 = system: PKN1
# PKN2 = system: PKN2
# PLK1 = system: PLK1
# PLK2 = system: PLK2
# PLK3 = system: PLK3
# PLK4 = system: PLK4
# PRKCD = system: PRKCD
# PRKCE = system: PRKCE
# PRKCH = system: PRKCH
# PRKCI = system: PRKCI
# PRKCQ = system: PRKCQ
# PRKD1 = system: PRKD1
# PRKD2 = system: PRKD2
# 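Further: KINOMEscan kinase panel screen.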
SMILES,%Inh (PIP5K1A) [%],%Inh (PIP5K1C) [%],%Inh (PIP5K2B) [%],%Inh (PIP5K2C) [%],%Inh (PKAC-alpha) [%],%Inh (PKAC-beta) [%],%Inh (PKMYT1) [%],%Inh (PKN1) [%],%Inh (PKN2) [%],%Inh (PLK1) [%],%Inh (PLK2) [%],%Inh (PLK3) [%],%Inh (PLK4) [%],%Inh (PRKCD) [%],%Inh (PRKCE) [%],%Inh (PRKCH) [%],%Inh (PRKCI) [%],%Inh (PRKCQ) [%],%Inh (PRKD1) [%],%Inh (PRKD2) [%]
O=C(O)C(F)(F)F.O=c1[nH]ccc2nc(N[C@@H]3CCNC3)nc(Nc3ccc4c(c3)S(=O)(=O)CC4)c12 [GSK2181306],57,84,84,76,24,43,16,0,71,31,5,0,97.4,99.1,97.9,92.9,78,53,92.1,96.2
O=C(Nc1c(F)cccc1F)c1cc(C(=O)c2ccccc2F)c[nH]1 [GSK1326180],34,49,0,25,0,5,3,8,0,18,0,0,0,9,0,4,2,20,11,14
CN(C)CCNS(=O)(=O)c1ccc(-c2ccnc3[nH]ccc23)cc1 [GSK977620],8,32,0,0,98.4,97.7,14,9,56,0,0,0,1,83,88,82,21,62,0,10
Nc1ncc(-c2cn[nH]c2)c2scc(-c3ccc4c(c3)CCN4C(=O)Cc3ccccc3)c12 [GSK2593067],0,30,0,0,20,19,0,12,9,0,17,0,0,0,0,16,32,17,0,0
NCCC(NC(=O)c1cc(Br)c(-c2ccnc3[nH]ccc23)s1)c1ccccc1.O=C(O)C(F)(F)F.O=C(O)C(F)(F)F (stereo not shown) [GSK1307810],82,81,0,57,99.4,99.6,0,50,87,0,28,35,19,99.6,98.1,98.3,0,90,0,31
Cc1ccc(O)cc1Nc1ccnc2ccc(C(C)(C)C)cc12 [GW856805],0,0,0,0,43,0,14,0,14,63,29,15,27,17,31,3,39,0,0,13
O=C(O)C(F)(F)F.O=c1[nH]ccc2nc(N[C@@H]3CCNC3)nc(Nc3cc(Cl)cc(Cl)c3)c12 [GSK2188764],75,75,86,85,20,35,8,83,81,81,26,16,81,99.6,100,97.4,85,95.1,82,93.4
COc1cccc2c(-c3ccncc3)c(-c3ccc(F)cc3)nn12 [GW468513],0,64,6,26,23,31,0,6,0,0,0,0,0,6,25,30,26,41,29,20
Cc1cc(-c2c(-c3ccc(F)cc3)ncn2CCCN2CCOCC2)nc(N)n1 [SB-222517],0,0,0,0,26,16,4,0,10,12,11,25,15,28,0,0,27,0,0,0
N#Cc1cnc2cc(-c3cnc(CNCCN4CCOCC4)s3)ccc2c1Nc1ccc(Oc2ccccc2)cc1 [GW664114],25,34,31,41,0,0,0,13,0,0,0,0,2,0,0,96.3,5,0,0,18
O=C(Nc1n[nH]c2nc(-c3ccccc3)ccc12)C1CC1 [SB-708999],46,84,12,34,4,0,0,11,0,16,0,0,17,0,2,24,27,0,0,7
COc1cccc(-c2nc(-c3ccccc3)[nH]c2-c2ccncc2)c1 [SB-610250],0,38,39,8,0,0,0,0,0,0,0,0,0,0,7,0,25,0,14,0
Cl.Cl.NC(CNC(=O)c1cc(Br)c(-c2ccnc3[nH]ccc23)s1)c1ccccc1 (stereo not shown) [GSK1322949],74,85,86,57,98.4,97.2,16,14,33,15,74,48,41,76,93.1,92.6,36,74,0,24
Cl.N#CCc1ccc(Nc2nccc(Nc3ccc(Oc4ccccc4)cc3)n2)cc1 [GW639905],26,34,20,78,0,0,0,39,0,0,0,0,1,0,6,0,4,0,0,0
Nc1ncc(-c2ccc3nccc(-c4ccncc4)c3c2)cc1S(=O)(=O)N1CCCCC1 [GSK1693850],0,40,0,62,1,0,0,9,0,76,30,27,0,15,31,36,9,0,0,4
Cl.Cl.NCC(NC(=O)c1cc(-c2cccnc2)c(-c2ccnc3[nH]ccc23)s1)c1ccccc1 (stereo not shown) [GSK1323434],29,80,10,65,95.7,91.2,10,0,0,2,35,0,0,95.4,82,88,47,75,1,12
CN(c1ccc(NC(=O)Nc2cccc(Cl)c2)cc1)c1ccnc(N)n1.Cl [GW830707],12,0,0,29,13,26,3,0,0,26,14,3,14,7,28,0,0,0,0,0
O=C(Nc1n[nH]c2nc(-c3cccc(O)c3)ccc12)C1CC1 [SB-711805],32,98,8,0,3,0,0,0,24,0,11,14,31,1,83,0,13,0,0,20
Cc1cccc(Nc2nc(NCCN)ncc2C(N)=O)c1 [GSK1292139],50,83,15,20,0,0,7,18,29,6,0,0,10,26,44,22,2,7,85,87
Cc1nn2c(=O)cc(N3CCO[C@H](C)C3)nc2n1Cc1cccc(Cl)c1Cl [GSK2373693],0,83,4,0,23,14,62,43,0,0,0,0,48,0,74,13,24,12,14,2
